GAA glycogen: qHTS Assay for Inhibitors and Activators of Human alpha-Glucosidase Cleavage of Glycogen. recombinant GAA, glycogen substrate, Amplex Red glucose oxidase fluorescence. Potency, µM (top dose mostly 76.4 µM), without a hit: top-dose activity change, negative = inhibition, most hits filed as inhibitors. 300,000 tested, 0.38% active. AID 2100, 2009;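 note: potency is the fitted concentration of half-maximal effect; 0% = full enzyme reaction and -100% = no-enzyme basal signal; the screen sought inhibitors and activators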
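Recombinant enzyme (4 nM final) with compounds titrated up to 77 uM and bovine liver glycogen (30 ug) in citrate pH 5.0, 0.01% Tween-20, 37 C 40 min. Released glucose detected by Amplex Red/glucose oxidase (Ex 573/Em 610); AC50 from Hill fits.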
GAA inhib: qHTS Assay for Inhibitors of Human alpha-Glucosidase as a Potential Chaperone Treatment of Pompe Disease; Lysosomal alpha-glucosidase (Homo sapiens), P10253; purified human GAA, 4-MU-alpha-glucoside fluorescence; Potency, µM (series often up to 76.9 µM), without a hit: at the highest dose activity change, negative = inhibition, actives largely listed as inhibitors; 200,000 tested, 0.005% active;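 note: potency is the fitted concentration of half-maximal effect; plate controls were uninhibited enzyme wells for no effect and no-enzyme background for full effect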
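Human alpha-glucosidase, 4 nM, pre-mixed with test compounds before 400 uM 4-methylumbelliferyl substrate; 20 min room temperature at pH 5.0. Fluorescence read after pH 10 stop; AC50 values from Hill-equation fits.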
aGal spleen mod: qHTS Assay for Inhibitors and Activators of Human alpha-Galactosidase From Spleen Homogenate; Alpha-galactosidase A (Homo sapiens), P06280; human spleen homogenate, 4MU-alpha-Gal fluorescence, 40 min; Potency, µM (series often up to 80 µM), inactives show at the top dose activity change, negative = inhibition, actives largely listed as inhibitors; 240,000 tested, 0.008% active; AID 2107, 2009;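 note: potency is the fitted concentration of half-maximal effect; 0% = enzyme with vehicle and -100% = no enzyme basal signal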
Target sequence (P06280 32-429 limits assumed): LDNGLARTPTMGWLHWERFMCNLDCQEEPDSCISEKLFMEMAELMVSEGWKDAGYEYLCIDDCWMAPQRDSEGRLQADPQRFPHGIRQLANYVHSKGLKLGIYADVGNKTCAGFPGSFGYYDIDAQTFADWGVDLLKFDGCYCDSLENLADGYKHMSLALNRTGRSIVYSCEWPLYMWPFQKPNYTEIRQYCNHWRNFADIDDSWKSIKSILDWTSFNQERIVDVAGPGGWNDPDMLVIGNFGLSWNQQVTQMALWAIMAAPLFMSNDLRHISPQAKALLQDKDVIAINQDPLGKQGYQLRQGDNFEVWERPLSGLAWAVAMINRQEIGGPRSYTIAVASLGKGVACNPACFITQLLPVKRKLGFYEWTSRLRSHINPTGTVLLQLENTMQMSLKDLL
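qHTS titration in buffer at pH 5.0. Alpha-galactosidase activity in spleen homogenate was measured via 4-methylumbelliferone release from 1 mM fluorogenic substrate after 40 min at 37C and a pH 10 stop. AC50 came from Hill fits of control-normalized data.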
N370S GC: qHTS Assay for Inhibitors and Activators of N370S glucocerebrosidase as a Potential Chaperone Treatment of Gaucher Disease; Potency, µM (titrated, usually from 59.4 µM), for inactives: top-dose activity change, negative = inhibition, usual class: inhibitors; N370S GC spleen homogenate, 4MU-glucoside fluorescence; Lysosomal acid glucosylceramidase (Homo sapiens), P04062; 330,000 tested, 0.092% active;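 note: potency is the fitted concentration of half-maximal effect; 0% = full enzyme activity and -100% = no enzyme basal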
aGlu spleen mod: qHTS Assay for Inhibitors and Activators of Human alpha-Glucosidase From Spleen Homogenate. Lysosomal alpha-glucosidase (Homo sapiens), P10253. human spleen homogenate, 4-MU-alpha-glucoside fluorescence. Potency, µM (highest dose often 79.9 µM), without a hit: top-dose activity change, negative = inhibition, actives largely listed as inhibitors. 240,000 tested, 0.006% active;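 note: potency is the fitted concentration of half-maximal effect; 0% = enzyme with vehicle and -100% = no enzyme basal signal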
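Enzyme source: human spleen homogenate, 1 ug/well. Buffer 50 mM citric acid/K phosphate pH 5.0, 0.01% Tween-20. 4-MU-alpha-glucoside 1 mM; 37 C x 40 min; NaOH/glycine stop; fluorescence.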
GLA inh pH 4.5: qHTS Assay for Inhibitors of Human alpha-Galactosidase at pH 4.5; 230,000 tested, under 10 active; AID 1467, 2008; purified enzyme, 4-MU-alpha-Gal fluorescence, pH 4.5; Alpha-galactosidase A (Homo sapiens), P06280; activity change, negative = inhibition, % at 105 µM;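 note: 0% = full activity with enzyme and -100% = basal without enzyme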
Active calls of the source: *; u = inconclusive; x = no result given; ! = repeats disagree; [ ] = dose if it differs, or a comment. Sampled rows, rich in hits. Any-hit rate of the full collection: about 0.41%. Calls come from the whole dose curve; as a rule, active = well fitted curve in the direction sought with a large enough effect; inconclusive = small, poorly fitted or top-dose-only effect, or another doubt; inactive = no such curve, though single readings can be large; an effect the other way counts as inactive or inconclusive.

SMILES	GAA glycogen	GAA inhib	aGal spleen mod	N370S GC	aGlu spleen mod	GLA inh pH 4.5
Cc1cccc(CNc2ncc(-c3cccc([N+](=O)[O-])c3)n2C)c1	u	-1.1%	-2.4%	-4.0%	3.2%	2.8
COc1cccc(-n2sc3c(c2=S)-c2cc(OC)ccc2NC3(C)C)c1	39.8µM*	-7.9%	-5.6%	1.4%	-6.3%	-6.7
CC(=O)C1=C(c2ccccc2)NC(=O)NC1c1ccc(O)c(O)c1 (configuration not stated)	u	10.9%	-5.9%	0.1%	-0.1%	-11.9
Cc1ccc(C(=O)Nc2ccc3c(c2)OCO3)o1	2.4%	-13.5%	-5.8%	3.2%	-3.6%	-0.5
CCOC(=O)c1ccc(Nc2cc(C)nc(-c3ccccc3)n2)cc1	-0.7%	x	x	1.41µM*	x	x
Cc1cc(O)c(C)c2sc(N)nc12	x	x	-2.8%	-0.5%	6.4%	x
Cc1ccn2c(Nc3ccccc3)c(-c3ccccn3)nc2c1	u	-12.2%	1.8%	3.2%	4.2%	-4.2
Cc1ccc(CNc2oc(-c3cccs3)nc2C#N)cc1	22.4µM*	u	u	27.9%	6.8%	12.5
N#Cc1c(/N=C/c2ccco2)sc2c1CCC2	22.2µM*	-9.9%	-15.5%	4.8%	4.2%	-3.2
COC(=O)C1=C[C@@H](C(=O)OC)[C@H]2C3=C(C(=O)[C@@]2(C)NC(=O)c2ccccc2)[C@H](C)C(C(=O)OC)=C(C(=O)OC)[C@@H]3C1	x	x	6.0%	8.2%	3.8%	x
CCOC(=O)c1c(C)n(-c2ccc(OC)cc2)c2ccc(O)c(CN(C)C)c12	-13.5%	x	-2.4%	4.0%	-3.8%	1.8
Cc1cc(NS(=O)(=O)c2ccccc2)c(C)c(Cl)c1O	44.7µM*	-1.4%	0.2%	3.4%	8.1%	0.2
O=[N+]([O-])c1ccc(N/N=C/c2cccc(O)c2O)cc1	u	x	x	-23.5%	x	x
Oc1ccc(-c2csc(Nc3ncccn3)n2)c(O)c1	-25.9%	-1.8%	6.2%	-9.9%	6.4%	0.4
CCNc1ncc2ncc(=O)n(CCOC)c2n1	x	x	u	u	19.5%	x
Cc1ccc(S(=O)(=O)Nc2cc(C)c(O)cc2C)cc1	3.55µM*	4.4%	4.6%	-8.9%	3.4%	2.7
CCOC(=O)C1=C(c2ccccc2)N(C)C(=O)NC1c1ccc(O)c(OC)c1 (configuration not stated)	u	-5.4%	5.1%	3.0%	4.4%	-4.2
COC(=O)N1CCc2cc(OC)c(OC)cc2C1Cc1ccc(OC)cc1 (configuration not stated)	x	x	6.3%[17.5 µM]	-1.2%[12.8 µM]	-2.3%[17.4 µM]	x
O=C(CSc1nncs1)NCCCc1ccccc1	10µM*	u	-3.3%	2.0%	3.4%	-5.3
COc1ccc(S(=O)(=O)Nc2cc3c(cc2NCc2ccccc2)n(C)c(=O)n3C)cc1	10µM*	x	x	x	x	x
COc1ccc(C2=Nn3c(nnc3-c3ccc(OC)c(OC)c3)SC2)cc1	x	x	0.9%	-1.7%	5.6%	x
CC1(C)CC(O)C(C)(C)N1O (configuration not stated)	15.7µM*	-8.2%	-16.1%	7.3%	-10.4%	-11.9
Oc1cccc(Nc2nc(-c3ccccc3)nc3ccccc23)c1	-5.6%	x	x	2.82µM*	x	x
CCN(Cc1ccccc1)S(=O)(=O)c1ccc(C(=O)N(CCCN(C)C)c2nc3cc(C)cc(C)c3s2)cc1	x	x	x	14.1µM*	x	x
COc1cc(/C=C/c2nc3ccccc3s2)cc(OC)c1O	17.6µM*	-10.5%	-6.0%	-9.8%	-10.8%	-12.5
SMILES	GAA glycogen	GAA inhib	aGal spleen mod	N370S GC	aGlu spleen mod	GLA inh pH 4.5
COc1cc(C2Sc3ccccc3NC3=C2C(=O)OC3)cc(OC)c1OC (configuration not stated)	5.2%	-7.8%	0.9%	-27.3%	0.8%	-8.2
O=C1OCC2=C1C(c1ccc(F)cc1)Sc1ccccc1N2 (configuration not stated)	2.7%	-8.1%	-1.0%	17.8µM*	-8.3%	-3.6
COC(=O)CCN(Cc1ccco1)S(=O)(=O)c1ccc(F)cc1Br	x	x	-3.1%	-5.7%	8.0%	x
O=C(N/N=C/c1ccc(O)cc1)c1cccc(N/N=C/c2ccc(O)cc2)c1	25.1µM*	-14.1%	-2.0%	-19.6%	-3.0%	-6.4
S=C(NCc1ccccc1)Nc1cccc(Cl)c1	8.4%	-1.2%	-9.8%	u	-8.2%	-1.6
COc1cc2c(cc1OC)C1O[C@](CCCCN3C(=O)c4ccccc4C3=O)(C2)Oc2c1c(=O)oc1ccccc21	15.0%[15.3 µM]	x	x	-6.4%[12.8 µM]	x	x
CCCCCCCCCCCCCCCC(N)=O	x	x	0.9%	4.8%	11.2%	-2.9
CCOc1cc(-c2nc3ccccn3c2NCC2CCCO2)ccc1O (configuration not stated)	24.9µM*	2.0%	-9.0%	3.2%	-19.4%	2.2
CCCCc1c(C)c(C#N)c2nc3ccccc3n2c1Nc1c(C)n(C)n(-c2ccccc2)c1=O	u	5.2%	7.4%	10.4%	-2.5%	4.0
NC(=S)N=Nc1ccc(NN=C(N)N)cc1	39.8µM*	x	x	-8.6%	x	x
COC(=O)CNc1c(-c2ccccc2)nc2ccc(Br)cn12	u	-7.8%	-17.4%	11.2µM*	-6.9%	-2.2
Cc1ccc(S(=O)(=O)NC(=O)Nc2c(C)n(C)n(-c3ccccc3)c2=O)cc1	15.7µM*	-1.1%	-7.9%	4.2%	-8.5%	-1.6
COC(=O)c1[nH]c2ccc(F)cc2c1NS(=O)(=O)c1ccc(F)c(C)c1	-8.6%	-0.7%	-3.4%	13.8%	-1.0%	1.1
COc1ccc(C2/C=C\CN(C(=O)C3CCCC3)C(C)C(=O)N2Cc2ccc(F)cc2)cc1 (configuration not stated)	x	x	-4.6%	-8.4%	-8.6%	x
CC(C)[C@H](NC(=O)[C@@H](Cc1c[nH]c2ccccc12)NC(=O)[C@H](Cc1ccc(O)cc1)NC(=O)[C@@H](N)CC(=O)O)C(=O)N[C@H](Cc1c[nH]c2ccccc12)C(=O)N[C@H](Cc1c[nH]c2ccccc12)C(=O)N[C@@H](CCCCN)C(N)=O	x	x	23.6%	-0.6%	4.1%	x
CC(=O)c1ccc(NC(=O)COc2ccccc2-c2nc(C)no2)cc1	7.08µM*	x	x	x	x	x
CCOC(=O)C1CCCN(c2c(C(=O)c3ccc(OCC)cc3)cnc3ccccc23)C1 (configuration not stated)	11.2µM*	x	x	x	x	x

Assay outcomes: PubChem BioAssay, National Center for Advancing Translational Sciences (NCATS)
